Consider 43 sequences from the supplement of paper PMC3545927.

This test addresses furin, P09958. In words: furin cleavage Z-score vs untreated control; higher = more cleavage, active = 3.5 or more, inactive = 1 or less, 8 variable residues between constant flanks. A digest of the protocol:
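Cleavage by purified furin was measured on 8-mer peptides fused to a cDNA oligonucleotide and held on magnetic beads by their N-terminus. Reactions (0.01 ml, 1:10 enzyme:substrate) ran 7.5, 15 or 30 min in 50 mM HEPES pH 7.5 with CaCl2 and NaCl. Released DNA was adapter-tagged by PCR and sequenced, with read counts giving abundance. Log counts versus furin-free reactions were lowess-adjusted and scaled by median absolute deviation to give the cleavage Z-score.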

This is one part of the list. How many sequences the whole screen found active is unknown.

furin, P09958, sequence (P09958 whole entry, the tested form may be a part): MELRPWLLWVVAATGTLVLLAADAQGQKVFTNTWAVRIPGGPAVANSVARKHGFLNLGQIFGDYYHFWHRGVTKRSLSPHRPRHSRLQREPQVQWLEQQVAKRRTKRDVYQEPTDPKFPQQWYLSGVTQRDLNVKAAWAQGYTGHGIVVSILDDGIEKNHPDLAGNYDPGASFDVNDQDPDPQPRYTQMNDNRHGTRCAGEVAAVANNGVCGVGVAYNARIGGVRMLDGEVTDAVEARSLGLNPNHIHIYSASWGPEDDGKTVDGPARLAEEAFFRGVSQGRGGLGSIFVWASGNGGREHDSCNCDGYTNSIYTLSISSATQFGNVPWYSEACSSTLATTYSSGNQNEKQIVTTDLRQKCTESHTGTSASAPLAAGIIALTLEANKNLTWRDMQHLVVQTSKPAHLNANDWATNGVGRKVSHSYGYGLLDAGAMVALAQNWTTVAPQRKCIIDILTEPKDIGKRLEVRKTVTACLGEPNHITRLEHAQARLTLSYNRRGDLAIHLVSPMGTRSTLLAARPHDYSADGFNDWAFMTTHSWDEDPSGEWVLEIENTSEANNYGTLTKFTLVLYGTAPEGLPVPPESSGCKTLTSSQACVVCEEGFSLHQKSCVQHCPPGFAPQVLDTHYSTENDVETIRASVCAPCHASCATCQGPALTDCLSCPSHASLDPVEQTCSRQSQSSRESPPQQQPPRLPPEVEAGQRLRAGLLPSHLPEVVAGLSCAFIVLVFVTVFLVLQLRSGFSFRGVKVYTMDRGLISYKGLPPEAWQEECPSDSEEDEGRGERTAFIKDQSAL

CATTPCKGSWAGNASASA [HC71]: the “furin cleavage Z-score” value reads like this: (7.5 min) 1.27; (15 min) 0.748 (inactive); (30 min) 0.0767 (inactive).
Turning to CAMEECSQHNAGNASASA [HC1781], the “furin cleavage Z-score” value was 1.41 (7.5 min), 1.49 (15 min) and 0.115 (inactive) (30 min).
Regarding CATTPCSGGWAGNASASA [HC1916], the “furin cleavage Z-score” value is, setting by setting: (7.5 min) -1.1 (inactive); (15 min) -1.09 (inactive); (30 min) -1.17 (inactive).
In the case of CAMPKKTRRSAGNASASA [FS-1140], the “furin cleavage Z-score” value (7.5 min) is 9.94 (active), the “furin cleavage Z-score” value (15 min) is 11.9 (active) and the “furin cleavage Z-score” value (30 min) is 9.14 (active).
The matching figures for CARLCRKRRCAGNASASA [FS-1478]: 5.9 (active), 6.48 (active) and 7.28 (active).
As for CARLASCRPLAGNASASA [HC388], the “furin cleavage Z-score” value runs as follows: (7.5 min) -0.427 (inactive); (15 min) -1.06 (inactive); (30 min) -2.04 (inactive).
Take CARKKKRQSLAGNASASA [FS-2153]: the “furin cleavage Z-score” value by setting is: (7.5 min) 0.376 (inactive); (15 min) 0.239 (inactive); (30 min) 0.449 (inactive).
In the case of CARAGRSKRTAGNASASA [FS-486], the “furin cleavage Z-score” value runs as follows: (7.5 min) 10.8 (active); (15 min) 9.36 (active); (30 min) 7.48 (active).
Regarding CARAGRACEGAGNASASA [FS-2882], the “furin cleavage Z-score” value reads like this: (7.5 min) 0.299 (inactive); (15 min) -0.431 (inactive); (30 min) 0.946 (inactive).
The matching figures for CARAGRSAPLAGNASASA [FS-2883]: 2.27, 5.01 (active) and 3.82 (active).
Take CARAGRSGKEAGNASASA [FS-1990]: the “furin cleavage Z-score” value by setting is: (7.5 min) 0.457 (inactive); (15 min) 0.0281 (inactive); (30 min) -1.58 (inactive).
The matching figures for CAPLKRSMSLAGNASASA [FS-2875]: 2.28, 0.41 (inactive) and 0.484 (inactive).
With CARIKRGNTTAGNASASA [FS-2952], the “furin cleavage Z-score” value runs as follows: (7.5 min) 4.9 (active); (15 min) 5.56 (active); (30 min) 4.43 (active).
For CAWISSECTTAGNASASA [HC1142], in that order: -0.663 (inactive), -0.247 (inactive) and 0.84 (inactive).
In the case of CARIKRRKSLAGNASASA [FS-2953], the “furin cleavage Z-score” value runs as follows: (7.5 min) 2.28; (15 min) 3.44; (30 min) 5 (active).
For CARAGRSKGTAGNASASA [FU10], in that order: 1.67, 1.52 and 0.0134 (inactive).
As for CAGITGDNTTAGNASASA [HC1340], the “furin cleavage Z-score” value was 0.448 (inactive) (7.5 min), -1.88 (inactive) (15 min) and -0.26 (inactive) (30 min).
For CALLLAVFGPAGNASASA [HC606], the “furin cleavage Z-score” value is -1.28 (inactive) (7.5 min), -0.292 (inactive) (15 min) and 0.343 (inactive) (30 min).
For CAVVCCVMSYAGNASASA [HC103], in that order: -1.06 (inactive), -0.0414 (inactive) and -1.47 (inactive).
For CARIKRSRKLAGNASASA [FS-3156], the “furin cleavage Z-score” value is, setting by setting: (7.5 min) 7.25 (active); (15 min) 9.58 (active); (30 min) 9.07 (active).
For CARLKRLCSSAGNASASA [FS-2990], in that order: 0.399 (inactive), -0.446 (inactive) and 0.202 (inactive).
For CARKSRWAKLAGNASASA [FS-2982], in that order: -0.417 (inactive), 0.0632 (inactive) and 3.23.
For CARIKRQHSSAGNASASA [FS-1898], in that order: 4.55 (active), 5.06 (active) and 4.01 (active).
Regarding CAPRSRARKLAGNASASA [FS-842], the “furin cleavage Z-score” value by setting is: (7.5 min) 0.0836 (inactive); (15 min) 1.96; (30 min) -0.483 (inactive).
As to CASTPCSAPLAGNASASA [HC2559], the “furin cleavage Z-score” value (7.5 min) was -0.781 (inactive), the “furin cleavage Z-score” value (15 min) was 0.424 (inactive) and the “furin cleavage Z-score” value (30 min) was 0.232 (inactive).
CARVWRATSSAGNASASA [FS-2110]: the “furin cleavage Z-score” value runs as follows: (7.5 min) 1.3; (15 min) 0.783 (inactive); (30 min) 0.938 (inactive).
For CATFYGMWPLAGNASASA [HC555], the “furin cleavage Z-score” value (7.5 min) is -1.22 (inactive), the “furin cleavage Z-score” value (15 min) was -0.0659 (inactive) and the “furin cleavage Z-score” value (30 min) was found to be 1.29.
As to CARIKRSAPLAGNASASA [FS-2954], the “furin cleavage Z-score” value was 11.4 (active) (7.5 min), 11.4 (active) (15 min) and 10.2 (active) (30 min).
For the sequence CAEREVPCHRAGNASASA [HC2432], the “furin cleavage Z-score” value was 0.541 (inactive) (7.5 min), 0.603 (inactive) (15 min) and 1.7 (30 min).
Regarding CAEYVVLLFLAGNASASA [HC519], the “furin cleavage Z-score” value reads like this: (7.5 min) -0.402 (inactive); (15 min) 0.168 (inactive); (30 min) -0.326 (inactive).
CACFAWYLKGAGNASASA [HC547]: the “furin cleavage Z-score” value was -1.21 (inactive) (7.5 min), -0.696 (inactive) (15 min) and 0.991 (inactive) (30 min).
As for CARRRRTAILAGNASASA [FS-2799], the “furin cleavage Z-score” value by setting is: (7.5 min) 5.32 (active); (15 min) 8.15 (active); (30 min) 8.93 (active).
For CARRRRRTAIAGNASASA [FS-2080], the “furin cleavage Z-score” value is, setting by setting: (7.5 min) 4.79 (active); (15 min) 6.3 (active); (30 min) 6.06 (active).
Turning to CAAARVTAILAGNASASA [HC1131], the “furin cleavage Z-score” value by setting is: (7.5 min) 0.0621 (inactive); (15 min) 1.08; (30 min) -0.5 (inactive).
Regarding CARRRRKVLAAGNASASA [FS-2181], the “furin cleavage Z-score” value runs as follows: (7.5 min) -0.244 (inactive); (15 min) 1.09; (30 min) 1.13.
As to CARRRRTAFAAGNASASA [FS-2798], the “furin cleavage Z-score” value is 5.77 (active) (7.5 min), 8.03 (active) (15 min) and 7.17 (active) (30 min).
In the case of CARRRRTALAAGNASASA [FS-2800], the “furin cleavage Z-score” value (7.5 min) was 7.39 (active), the “furin cleavage Z-score” value (15 min) is 9.46 (active) and the “furin cleavage Z-score” value (30 min) was 7.26 (active).
As to CALTHIDAHFAGNASASA [HC943], the “furin cleavage Z-score” value reads like this: (7.5 min) -1.16 (inactive); (15 min) -1.18 (inactive); (30 min) -0.971 (inactive).
For the sequence CARATRARRAAGNASASA [FS-82], the “furin cleavage Z-score” value runs as follows: (7.5 min) 10.6 (active); (15 min) 10.6 (active); (30 min) 7.6 (active).
CARKTRSARRAGNASASA [FS-2040]: the “furin cleavage Z-score” value reads like this: (7.5 min) 7.75 (active); (15 min) 10.4 (active); (30 min) 8.66 (active).
With CARKTRSHTAAGNASASA [FS-3225], the “furin cleavage Z-score” value runs as follows: (7.5 min) 4.24 (active); (15 min) 5.12 (active); (30 min) 4.27 (active).
Regarding CAGLPVSARRAGNASASA [HC660], the “furin cleavage Z-score” value was -1.44 (inactive) (7.5 min), -0.486 (inactive) (15 min) and -0.384 (inactive) (30 min).
Turning to CAGWKRARRAAGNASASA [FS-246], the “furin cleavage Z-score” value is, setting by setting: (7.5 min) 10.7 (active); (15 min) 11 (active); (30 min) 9.68 (active).
